System: Vero E6 infected with SARS-CoV-2
Assay: inhibition of SARS-CoV-2 cytopathic effect; higher = more antiviral protection, active = above 15
Details: 48 h

Measured: inhibition of SARS-CoV-2 cytopathic effect

COC(=O)[C@@H]1[C@H]2C[C@H]3c4[nH]c5ccccc5c4CCN3C[C@@H]2CC[C@@H]1O [yohimbine]
inactive: 1 nM 0.18% | 8.33 nM 2.4% | 100 nM 1.41% | 833.33 nM -1.6% | 10000 nM -0.14%

COc1ccc2c(C(=S)N(C)CC(=O)O)cccc2c1C(F)(F)F [tolrestat]
inactive: 1 nM 0.38% | 8.33 nM -0.6% | 100 nM -3.79% | 833.33 nM -3.61% | 10000 nM -5.09%

CC[N+](CC)(CC)CCOc1cccc(OCC[N+](CC)(CC)CC)c1OCC[N+](CC)(CC)CC [gallamine-triethiodide]
inactive: 1 nM 0.22% | 8.33 nM 3.57% | 100 nM 3.37% | 833.33 nM 2.88% | 10000 nM -1.08%

NC(=O)NC(=O)Cc1ccccc1 [phenacemide]
inactive: 1 nM -1.41% | 8.33 nM 0.22% | 100 nM -0.3% | 833.33 nM 0.89% | 10000 nM 0.35%

Clc1ccc(COC(Cn2ccnc2)c2ccc(Cl)cc2Cl)c(Cl)c1 (stereo not given) [miconazole]
inactive: 1 nM -1.92% | 8.33 nM 0.22% | 100 nM -0.38% | 833.33 nM 0.7% | 10000 nM -4.16%

CC(=O)[C@@]1(O)CC[C@H]2[C@@H]3C=C(Cl)C4=CC(=O)[C@@H]5C[C@@H]5[C@]4(C)[C@H]3CC[C@@]21C
inactive: 1 nM -4.45% | 8.33 nM -5.77% | 100 nM -6.29% | 833.33 nM -6.05% | 10000 nM -4.41%

Cc1cn2c(N)c(Cl)cc(C(=O)NCC3CCN(CC(C)C)CC3)c2n1
inactive: 1 nM 2.35% | 8.33 nM 1.24% | 100 nM 2.96% | 833.33 nM 3.33% | 10000 nM 0.75%

COc1cc(C(=O)NS(=O)(=O)c2ccccc2C)ccc1Cc1cn(C)c2ccc(NC(=O)OC3CCCC3)cc12 [zafirlukast]
inactive: 1 nM -1.22% | 8.33 nM -0.73% | 100 nM 0.48% | 833.33 nM 0.88% | 10000 nM -2.73%

CC(=O)NCCC(=O)N[C@@H](Cc1c[nH]cn1)C(=O)O [N-acetylcarnosine]
inactive: 1 nM 1.19% | 8.33 nM 1.23% | 100 nM -0.15% | 833.33 nM -2.97% | 10000 nM 4.18%

CC(C)(C)[C@]1(O)CC2OC(=O)CC23C(=O)OC2OC(=O)[C@H](O)C231 (stereo not given in full) [bilobalide]
inactive: 1 nM -0.27% | 8.33 nM 0.92% | 100 nM 0.44% | 833.33 nM -0.26% | 10000 nM -0.37%

COc1cc(N)c(Cl)cc1C(=O)NC1CN2CCC1CC2 (stereo not given) [zacopride]
inactive: 1 nM 0.12% | 8.33 nM -0.23% | 100 nM -1.28% | 833.33 nM -2.33% | 10000 nM -4.26%

C[N+]1([O-])[C@@H]2C[C@@H](OC(=O)[C@H](CO)c3ccccc3)C[C@H]1[C@@H]1O[C@@H]12 (stereo not given in full) [scopolamine-N-oxide]
inactive: 1 nM 7.18% | 8.33 nM 4.58% | 100 nM 3.81% | 833.33 nM 13.6% | 10000 nM 3.51%

C[C@](N)(Cc1ccc(O)c(O)c1)C(=O)O [methyldopa]
inactive: 1 nM -0.96% | 8.33 nM 0.87% | 100 nM -0.52% | 833.33 nM -1.66% | 10000 nM 0.52%

N[C@H]1C[C@@H]1c1ccccc1 (racemic) [tranylcypromine]
inactive: 1 nM 0.8% | 8.33 nM -0.11% | 100 nM -0.1% | 833.33 nM 0.19% | 10000 nM 2.21%

COc1ccc2[nH]c([S+]([O-])Cc3ncc(C)c(OC)c3C)nc2c1 (stereo not given) [omeprazole-magnesium]
inactive: 1 nM 3.38% | 8.33 nM 2.29% | 100 nM 3.04% | 833.33 nM 6.47% | 10000 nM 6.97%

CC(C)N(CCCCOCC(=O)NS(C)(=O)=O)c1cnc(-c2ccccc2)c(-c2ccccc2)n1 [selexipag]
inactive: 1 nM -0.52% | 8.33 nM -1.02% | 100 nM -0.43% | 833.33 nM -0.43% | 10000 nM -1.53%

Nc1cc(N2CCCCC2)nc(N)[n+]1[O-] [minoxidil]
inactive: 1 nM 0.37% | 8.33 nM 0.28% | 100 nM -0.2% | 833.33 nM 1.1% | 10000 nM -0.33%

CCN(c1cc(-c2ccc(CN3CCOCC3)cc2)cc(C(=O)NCc2c(C)cc(C)[nH]c2=O)c1C)C1CCOCC1 [tazemetostat]
inactive: 1 nM 2.86% | 8.33 nM 0.49% | 100 nM 3.47% | 833.33 nM 0.53% | 10000 nM -0.93%

C#C[C@]1(OC(=O)CCCCCC)CC[C@H]2[C@@H]3CCC4=CC(=O)CC[C@@H]4[C@H]3CC[C@@]21C [norethisterone-enanthate]
inactive: 1 nM 2.31% | 8.33 nM 0.16% | 100 nM 0.91% | 833.33 nM -1.87% | 10000 nM -1.58%

CCCC(C)C1(CC)C(=O)NC(=S)NC1=O (stereo not given) [thiopental]
inactive: 1 nM -0.77% | 8.33 nM 0.01% | 100 nM 0.2% | 833.33 nM 1.29% | 10000 nM 0.45%

O=C(O)CCC(=O)O [succinic-acid]
inactive: 1 nM -0.06% | 8.33 nM -1.83% | 100 nM -1.13% | 833.33 nM -0.66% | 10000 nM 2.3%

CC(C)(C)S(=O)(=O)N[C@H]1CC[C@H](C(=O)Nc2ccc(C(F)(F)F)cn2)CC1 [velneperit]
inactive: 1 nM 2.37% | 8.33 nM -0.93% | 100 nM -0.23% | 833.33 nM -1.55% | 10000 nM -1.63%

O=C(Nc1ccccc1-c1cn2c(CN3CCNCC3)csc2n1)c1cnc2ccccc2n1
inactive: 1 nM 0.17% | 8.33 nM 1.58% | 100 nM -0.07% | 833.33 nM -3.31% | 10000 nM -26.2%

Cc1ccc(C(C)C)c(O)c1 [thymol]
inactive: 1 nM 2.55% | 8.33 nM -2.55% | 100 nM -2.75% | 833.33 nM -1.48% | 10000 nM -1.32%

COCC(=O)O[C@]1(CCN(C)CCCc2nc3ccccc3[nH]2)CCc2cc(F)ccc2[C@@H]1C(C)C [mibefradil]
inactive: 1 nM -2.83% | 8.33 nM 0.22% | 100 nM -2.5% | 833.33 nM -0.56%
active: 10000 nM 62.1%

O=C1CCC[C@@H]2[C@H]3C[C@@H](CN12)[C@@H]1CCCCN1C3 [lupanine]
inactive: 1 nM 2.64% | 8.33 nM 9.38% | 100 nM 5.68% | 833.33 nM 1.8% | 10000 nM -0.17%

CN1CCN(CCCN2c3ccccc3Sc3ccc(C(F)(F)F)cc32)CC1 [trifluoperazine]
inactive: 1 nM -0.89% | 8.33 nM 1.64% | 100 nM -3.09% | 833.33 nM -4.01% | 10000 nM 14.5%

O=C1c2ccccc2C(=O)c2ccccc21 [anthraquinone]
inactive: 1 nM -2.37% | 8.33 nM -0.48% | 100 nM -1.17% | 833.33 nM 1.54% | 10000 nM 0.18%

CC1Cc2ccccc2N1NC(=O)c1ccc(Cl)c(S(N)(=O)=O)c1 (stereo not given) [indapamide]
inactive: 1 nM 0.88% | 8.33 nM 2.8% | 100 nM 0.11% | 833.33 nM 1.3% | 10000 nM 1.05%

CC(=O)NC1CCSC1=O (stereo not given) [citiolone]
inactive: 1 nM 3.06% | 8.33 nM -0.41% | 100 nM -6.39% | 833.33 nM -4.01% | 10000 nM 2.58%

C[C@H](Cc1ccc(O)c(O)c1)[C@@H](C)Cc1ccc(O)c(O)c1 [masoprocol]
inactive: 1 nM -3.87% | 8.33 nM 1.69% | 100 nM 2.75% | 833.33 nM -1.7% | 10000 nM 12%

N[C@@H](C(=O)O)c1ccc(C(=O)O)c(C(=O)O)c1 (racemic)
inactive: 1 nM 2.59% | 8.33 nM 0.287% | 100 nM 1.6% | 833.33 nM -2.93% | 10000 nM -0.293%

COc1cc(NC(=O)c2ccccn2)ccc1Cl
inactive: 1 nM -0.99% | 8.33 nM -1.87% | 100 nM 1.63% | 833.33 nM 2.18% | 10000 nM 1.18%

COCCOc1ccc2c(c1)ncn2-c1ccc2cccc(N3CCC(N)CC3)c2n1
inactive: 1 nM -0.92% | 8.33 nM 2.04% | 100 nM 0.64% | 833.33 nM 1.12% | 10000 nM -2.22%

CC(C)C[C@H](CN)CC(=O)O
inactive: 1 nM -2.46% | 8.33 nM -1.59% | 100 nM -0.55% | 833.33 nM -0.08% | 10000 nM 0.02%

O=c1c(O)c(-c2ccc(O)cc2)oc2cc(O)cc(O)c12 [kaempferol]
inactive: 1 nM -3.6% | 8.33 nM 12% | 100 nM -1.58% | 833.33 nM 1.56% | 10000 nM 11.2%

O=C(O)c1cc(C(=O)O)c(C(=O)N(Cc2cccc(Oc3ccccc3)c2)[C@H]2CCCc3ccccc32)cc1C(=O)O
inactive: 1 nM 0.03% | 8.33 nM -0.1% | 100 nM -1.42% | 833.33 nM -0.62% | 10000 nM 0.42%

Nc1c(CC(=O)O)cccc1C(=O)c1ccccc1 [amfenac]
inactive: 1 nM 0.42% | 8.33 nM 0.91% | 100 nM 1.2% | 833.33 nM -0.82% | 10000 nM -2.19%

CC(C)(O)CC[C@@H](O)[C@](C)(O)[C@H]1CC[C@@]2(O)C3=CC(=O)[C@@H]4C[C@@H](O)[C@@H](O)C[C@]4(C)[C@H]3CC[C@]12C [20-hydroxyecdysone]
inactive: 1 nM -3.9% | 8.33 nM -2.28% | 100 nM -3.43% | 833.33 nM 0.03% | 10000 nM 1.01%
